# Assay results reported in PMC7862700, “An all-to-all approach to the identification of sequence-specific readers for epigenetic DNA modifications on cytosine”.
# Experiments:
# Experiment in all cases: DAPPL (digital affinity profiling via proximity ligation, sequencing); 10 mM Tris-HCl pH 7.5, 50 mM NaCl, 1 mM DTT, 4% glycerol, room temperature, 30 min; GST-TFs on glutathione beads, 16-mer random dsDNA library, 0.1% formaldehyde crosslink after washing; high values mean tight binding
# FEV = molecular target: T1, FEV (Homo sapiens, UniProt Q99581 1-238); settings: protein: recombinant; tags: N-terminal GST; dsDNA, one strand shown
# T1 sequence: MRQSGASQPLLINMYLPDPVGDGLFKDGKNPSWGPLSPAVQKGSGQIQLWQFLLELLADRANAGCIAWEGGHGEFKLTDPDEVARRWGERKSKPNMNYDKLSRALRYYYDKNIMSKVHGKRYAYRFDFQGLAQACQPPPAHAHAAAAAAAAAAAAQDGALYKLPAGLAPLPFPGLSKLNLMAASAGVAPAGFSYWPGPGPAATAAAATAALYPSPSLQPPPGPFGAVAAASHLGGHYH
# Outline: (§1)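 Binding signal is given per hexamer as its read frequency for a factor divided by its frequency in the tag-only sample. GST-fused human transcription factors were expressed in yeast, captured on glutathione beads, barcoded with DNA and pooled with that sample, then incubated with 200 nmole of a 16-mer random double-stranded DNA library in Tris/NaCl/DTT/glycerol buffer for 30 min at room temperature. The pools were then washed, crosslinked, proximity-ligated, amplified by PCR and sequenced on an Illumina NextSeq500.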
# ETV5 = ETV5 (Homo sapiens, UniProt P41161 1-510); settings: protein: recombinant; tags: N-terminal GST; dsDNA, one strand shown
# Outline: as §1
# HSF1 = HSF1 (Homo sapiens, UniProt Q00613 1-529); settings: protein: recombinant; tags: N-terminal GST; chain copies: 3; dsDNA, one strand shown
# Outline: as §1
# SPIC = molecular target: T2, SPIC (Homo sapiens, UniProt Q8N5J4 1-248); settings: protein: recombinant; tags: N-terminal GST; dsDNA, one strand shown
# T2 sequence: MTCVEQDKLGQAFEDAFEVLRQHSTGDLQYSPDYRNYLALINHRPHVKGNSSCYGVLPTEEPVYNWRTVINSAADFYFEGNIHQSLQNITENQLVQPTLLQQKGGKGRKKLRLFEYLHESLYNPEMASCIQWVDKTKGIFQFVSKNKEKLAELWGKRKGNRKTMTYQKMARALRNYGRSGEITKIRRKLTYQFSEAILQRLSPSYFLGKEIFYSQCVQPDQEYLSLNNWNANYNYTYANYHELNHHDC
# Outline: as §1
# ELF4 = ELF4 (Homo sapiens, UniProt Q99607 1-663); settings: protein: recombinant; tags: N-terminal GST; dsDNA, one strand shown
# Outline: as §1
# ELK4 = molecular target: T3, ELK4 (Homo sapiens, UniProt P28324-2 1-405); settings: protein: recombinant; tags: N-terminal GST; dsDNA, one strand shown
# T3 sequence: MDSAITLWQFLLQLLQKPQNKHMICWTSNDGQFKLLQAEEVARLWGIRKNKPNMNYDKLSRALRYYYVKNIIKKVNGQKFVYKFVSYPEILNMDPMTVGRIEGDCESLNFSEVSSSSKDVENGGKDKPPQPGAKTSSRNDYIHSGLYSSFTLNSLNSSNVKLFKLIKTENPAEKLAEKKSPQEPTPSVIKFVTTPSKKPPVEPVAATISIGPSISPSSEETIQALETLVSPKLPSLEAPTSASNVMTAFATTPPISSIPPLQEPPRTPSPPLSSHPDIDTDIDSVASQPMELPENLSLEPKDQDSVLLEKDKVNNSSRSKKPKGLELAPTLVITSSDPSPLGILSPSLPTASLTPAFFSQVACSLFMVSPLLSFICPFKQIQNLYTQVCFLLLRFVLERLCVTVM
# Outline: as §1
# ETV2 = molecular target: T4, ETV2 (Homo sapiens, UniProt O00321 1-342); settings: protein: recombinant; tags: N-terminal GST; dsDNA, one strand shown
# T4 sequence: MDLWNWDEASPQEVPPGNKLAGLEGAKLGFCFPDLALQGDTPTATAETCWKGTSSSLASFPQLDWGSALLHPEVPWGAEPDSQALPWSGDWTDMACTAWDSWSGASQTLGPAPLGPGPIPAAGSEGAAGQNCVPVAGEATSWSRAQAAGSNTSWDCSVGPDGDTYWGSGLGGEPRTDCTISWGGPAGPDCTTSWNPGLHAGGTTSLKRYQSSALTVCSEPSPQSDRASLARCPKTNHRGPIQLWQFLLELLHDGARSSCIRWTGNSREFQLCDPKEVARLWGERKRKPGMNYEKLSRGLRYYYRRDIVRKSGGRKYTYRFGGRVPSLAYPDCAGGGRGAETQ
# Outline: as §1
# ELF3 = molecular target: T5, ELF3 (Homo sapiens, UniProt P78545 1-371); settings: protein: recombinant; tags: N-terminal GST; dsDNA, one strand shown
# T5 sequence: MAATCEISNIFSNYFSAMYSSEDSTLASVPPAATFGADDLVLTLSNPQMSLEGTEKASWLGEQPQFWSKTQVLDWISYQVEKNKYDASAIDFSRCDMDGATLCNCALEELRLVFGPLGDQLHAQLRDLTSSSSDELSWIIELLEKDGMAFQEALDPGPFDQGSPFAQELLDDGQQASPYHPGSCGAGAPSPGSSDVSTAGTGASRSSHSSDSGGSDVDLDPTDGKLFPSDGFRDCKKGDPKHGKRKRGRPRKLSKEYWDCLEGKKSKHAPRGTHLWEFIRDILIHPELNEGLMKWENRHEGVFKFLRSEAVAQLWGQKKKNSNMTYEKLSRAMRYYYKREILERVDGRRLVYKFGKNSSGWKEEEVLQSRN
# Outline: as §1
# CRX = CRX (Homo sapiens, UniProt O43186 1-299); settings: protein: recombinant; tags: N-terminal GST; dsDNA, one strand shown
# Outline: as §1
# ETV1 = ETV1 (Homo sapiens, UniProt P50549 1-477); settings: protein: recombinant; tags: N-terminal GST; dsDNA, one strand shown
# Outline: as §1
# ERF = molecular target: T6, ERF (Homo sapiens, UniProt P50548 1-548); settings: protein: recombinant; tags: N-terminal GST; dsDNA, one strand shown
# T6 sequence: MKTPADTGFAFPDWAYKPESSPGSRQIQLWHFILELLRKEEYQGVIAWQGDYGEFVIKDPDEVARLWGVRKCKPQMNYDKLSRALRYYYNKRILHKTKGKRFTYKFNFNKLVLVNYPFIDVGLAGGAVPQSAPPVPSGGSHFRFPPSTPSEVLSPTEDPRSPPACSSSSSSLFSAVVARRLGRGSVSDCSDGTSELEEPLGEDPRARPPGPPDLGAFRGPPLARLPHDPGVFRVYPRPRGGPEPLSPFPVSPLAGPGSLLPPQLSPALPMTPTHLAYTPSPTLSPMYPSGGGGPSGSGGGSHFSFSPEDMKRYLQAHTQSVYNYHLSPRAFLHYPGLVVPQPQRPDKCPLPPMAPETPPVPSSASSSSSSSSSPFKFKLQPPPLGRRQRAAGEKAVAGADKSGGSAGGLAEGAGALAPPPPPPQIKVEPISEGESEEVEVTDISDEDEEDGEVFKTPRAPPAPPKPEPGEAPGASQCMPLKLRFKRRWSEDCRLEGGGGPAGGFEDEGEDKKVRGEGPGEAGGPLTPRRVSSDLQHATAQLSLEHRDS
# Outline: as §1
# ETV3L = molecular target: T7, ETV3L (Homo sapiens, UniProt Q6ZN32 1-361); settings: protein: recombinant; tags: N-terminal GST; dsDNA, one strand shown
# T7 sequence: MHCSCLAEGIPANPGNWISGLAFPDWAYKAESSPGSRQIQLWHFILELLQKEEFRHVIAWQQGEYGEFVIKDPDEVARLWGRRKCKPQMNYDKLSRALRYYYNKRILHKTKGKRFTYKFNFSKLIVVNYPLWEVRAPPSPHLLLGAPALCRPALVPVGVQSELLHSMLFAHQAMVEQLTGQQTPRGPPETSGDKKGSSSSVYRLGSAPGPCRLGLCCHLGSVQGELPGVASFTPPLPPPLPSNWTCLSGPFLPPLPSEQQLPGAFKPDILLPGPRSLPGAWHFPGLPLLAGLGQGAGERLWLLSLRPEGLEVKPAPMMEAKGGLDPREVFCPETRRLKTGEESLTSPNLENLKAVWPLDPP
# Outline: as §1
# ETS2 = molecular target: T8, ETS2 (Homo sapiens, UniProt P15036 1-469); settings: protein: recombinant; tags: N-terminal GST; dsDNA, one strand shown
# T8 sequence: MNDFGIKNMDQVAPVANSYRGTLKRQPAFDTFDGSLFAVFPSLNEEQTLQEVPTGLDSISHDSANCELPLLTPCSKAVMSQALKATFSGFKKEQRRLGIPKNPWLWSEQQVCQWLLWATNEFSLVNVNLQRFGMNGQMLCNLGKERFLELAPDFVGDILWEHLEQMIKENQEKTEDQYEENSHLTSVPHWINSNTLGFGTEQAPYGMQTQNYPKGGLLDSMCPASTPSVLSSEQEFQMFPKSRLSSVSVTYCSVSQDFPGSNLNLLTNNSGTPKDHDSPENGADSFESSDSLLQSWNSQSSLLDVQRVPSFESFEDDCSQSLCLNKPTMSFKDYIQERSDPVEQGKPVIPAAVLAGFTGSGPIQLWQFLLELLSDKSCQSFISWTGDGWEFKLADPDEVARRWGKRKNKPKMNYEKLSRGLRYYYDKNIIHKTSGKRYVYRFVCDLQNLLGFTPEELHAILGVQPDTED
# Outline: as §1
# SPDEF = molecular target: T9, SPDEF (Homo sapiens, UniProt O95238 1-335); settings: protein: recombinant; tags: N-terminal GST; dsDNA, one strand shown
# T9 sequence: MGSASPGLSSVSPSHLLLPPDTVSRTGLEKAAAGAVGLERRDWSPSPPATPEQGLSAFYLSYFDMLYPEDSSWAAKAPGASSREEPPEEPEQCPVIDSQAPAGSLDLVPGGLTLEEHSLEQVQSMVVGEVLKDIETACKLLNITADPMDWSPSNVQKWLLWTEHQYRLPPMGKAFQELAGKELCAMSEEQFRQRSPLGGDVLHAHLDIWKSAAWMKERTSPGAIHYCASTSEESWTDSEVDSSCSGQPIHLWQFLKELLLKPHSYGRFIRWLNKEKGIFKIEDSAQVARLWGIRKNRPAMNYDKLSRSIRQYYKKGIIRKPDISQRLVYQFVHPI
# Outline: as §1
# ETV7 = molecular target: T10, ETV7 (Homo sapiens, UniProt Q9Y603 1-341); settings: protein: recombinant; tags: N-terminal GST; dsDNA, one strand shown
# T10 sequence: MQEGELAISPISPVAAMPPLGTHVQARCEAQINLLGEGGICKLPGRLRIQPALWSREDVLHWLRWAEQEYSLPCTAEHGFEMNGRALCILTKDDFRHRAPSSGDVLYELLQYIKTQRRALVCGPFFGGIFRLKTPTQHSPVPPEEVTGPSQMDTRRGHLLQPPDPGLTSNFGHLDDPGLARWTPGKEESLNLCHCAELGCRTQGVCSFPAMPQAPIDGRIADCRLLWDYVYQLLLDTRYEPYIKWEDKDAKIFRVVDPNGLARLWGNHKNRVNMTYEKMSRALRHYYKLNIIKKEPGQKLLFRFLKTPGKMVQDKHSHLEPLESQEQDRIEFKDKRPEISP
# Outline: as §1
# ELF5 = molecular target: T11, ELF5 (Homo sapiens, UniProt Q9UKW6-2 1-255); settings: protein: recombinant; tags: N-terminal GST; dsDNA, one strand shown
# T11 sequence: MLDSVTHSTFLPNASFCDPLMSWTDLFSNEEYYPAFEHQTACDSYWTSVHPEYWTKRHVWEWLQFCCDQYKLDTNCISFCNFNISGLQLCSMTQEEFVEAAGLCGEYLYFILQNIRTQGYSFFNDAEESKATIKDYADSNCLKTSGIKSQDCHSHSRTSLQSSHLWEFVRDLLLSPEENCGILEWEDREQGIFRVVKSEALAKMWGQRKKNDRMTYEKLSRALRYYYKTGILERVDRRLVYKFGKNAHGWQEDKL
# Outline: as §1
# ETV3 = molecular target: T12, ETV3 (Homo sapiens, UniProt P41162-2 1-143); settings: protein: recombinant; tags: N-terminal GST; dsDNA, one strand shown
# T12 sequence: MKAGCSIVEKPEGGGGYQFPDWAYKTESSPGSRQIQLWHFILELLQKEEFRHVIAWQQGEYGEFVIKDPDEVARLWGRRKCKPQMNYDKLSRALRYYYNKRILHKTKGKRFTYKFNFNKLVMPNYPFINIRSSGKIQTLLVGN
# Outline: as §1
# ETV6 = ETV6 (Homo sapiens, UniProt P41212 1-452); settings: protein: recombinant; tags: N-terminal GST; dsDNA, one strand shown
# Outline: as §1
# ELF4, sequence (Q99607 whole entry): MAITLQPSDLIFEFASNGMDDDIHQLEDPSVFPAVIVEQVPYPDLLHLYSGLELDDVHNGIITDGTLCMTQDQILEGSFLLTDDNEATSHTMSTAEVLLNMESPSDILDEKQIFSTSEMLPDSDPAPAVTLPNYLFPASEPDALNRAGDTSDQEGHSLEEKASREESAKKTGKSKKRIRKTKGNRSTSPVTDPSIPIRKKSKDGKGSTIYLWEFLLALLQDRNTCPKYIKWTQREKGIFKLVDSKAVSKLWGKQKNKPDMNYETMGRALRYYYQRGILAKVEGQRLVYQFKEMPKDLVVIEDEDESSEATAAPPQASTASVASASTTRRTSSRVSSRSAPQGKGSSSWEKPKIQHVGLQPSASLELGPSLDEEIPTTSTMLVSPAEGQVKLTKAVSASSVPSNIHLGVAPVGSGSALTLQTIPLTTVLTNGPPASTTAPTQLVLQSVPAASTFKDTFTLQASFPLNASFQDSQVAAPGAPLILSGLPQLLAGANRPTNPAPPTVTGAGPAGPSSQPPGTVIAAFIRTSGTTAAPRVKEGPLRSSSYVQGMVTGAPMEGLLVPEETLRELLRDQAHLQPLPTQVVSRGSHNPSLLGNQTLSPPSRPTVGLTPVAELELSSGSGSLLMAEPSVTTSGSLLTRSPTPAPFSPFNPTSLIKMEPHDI
# CRX, sequence (O43186 whole entry): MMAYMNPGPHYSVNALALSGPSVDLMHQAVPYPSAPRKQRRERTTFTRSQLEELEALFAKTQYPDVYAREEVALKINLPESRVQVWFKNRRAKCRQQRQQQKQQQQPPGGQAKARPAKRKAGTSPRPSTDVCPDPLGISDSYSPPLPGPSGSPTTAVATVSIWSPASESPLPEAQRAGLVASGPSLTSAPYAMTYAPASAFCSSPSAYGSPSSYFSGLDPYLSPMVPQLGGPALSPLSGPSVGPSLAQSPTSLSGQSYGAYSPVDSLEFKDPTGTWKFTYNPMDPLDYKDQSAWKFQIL
# ETV6, sequence (P41212 whole entry): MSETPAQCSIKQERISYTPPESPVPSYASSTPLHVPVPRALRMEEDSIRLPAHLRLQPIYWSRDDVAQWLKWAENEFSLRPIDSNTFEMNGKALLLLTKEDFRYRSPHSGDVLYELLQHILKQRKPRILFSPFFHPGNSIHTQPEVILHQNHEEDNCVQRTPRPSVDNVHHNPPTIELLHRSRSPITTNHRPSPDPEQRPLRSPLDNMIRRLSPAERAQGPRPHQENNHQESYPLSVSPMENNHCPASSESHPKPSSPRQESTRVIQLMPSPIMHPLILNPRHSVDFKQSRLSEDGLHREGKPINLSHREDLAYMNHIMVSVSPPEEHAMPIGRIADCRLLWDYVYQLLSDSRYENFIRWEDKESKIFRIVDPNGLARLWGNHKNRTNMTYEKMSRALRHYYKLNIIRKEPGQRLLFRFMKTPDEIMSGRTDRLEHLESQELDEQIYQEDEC
# HSF1, sequence (Q00613 whole entry): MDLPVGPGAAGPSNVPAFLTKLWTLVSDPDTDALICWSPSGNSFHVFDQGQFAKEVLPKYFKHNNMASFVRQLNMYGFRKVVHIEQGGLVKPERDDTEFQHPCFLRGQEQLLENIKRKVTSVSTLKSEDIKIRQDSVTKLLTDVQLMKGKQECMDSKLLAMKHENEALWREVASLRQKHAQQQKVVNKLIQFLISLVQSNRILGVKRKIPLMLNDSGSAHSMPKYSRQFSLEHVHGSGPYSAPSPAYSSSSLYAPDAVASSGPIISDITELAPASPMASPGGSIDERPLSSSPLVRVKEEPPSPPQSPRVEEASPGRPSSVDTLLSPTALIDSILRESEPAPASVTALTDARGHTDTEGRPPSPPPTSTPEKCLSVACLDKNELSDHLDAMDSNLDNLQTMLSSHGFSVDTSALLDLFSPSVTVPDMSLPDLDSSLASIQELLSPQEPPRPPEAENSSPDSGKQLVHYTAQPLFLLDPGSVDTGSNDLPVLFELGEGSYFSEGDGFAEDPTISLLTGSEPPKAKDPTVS
# ETV5, sequence (P41161 whole entry): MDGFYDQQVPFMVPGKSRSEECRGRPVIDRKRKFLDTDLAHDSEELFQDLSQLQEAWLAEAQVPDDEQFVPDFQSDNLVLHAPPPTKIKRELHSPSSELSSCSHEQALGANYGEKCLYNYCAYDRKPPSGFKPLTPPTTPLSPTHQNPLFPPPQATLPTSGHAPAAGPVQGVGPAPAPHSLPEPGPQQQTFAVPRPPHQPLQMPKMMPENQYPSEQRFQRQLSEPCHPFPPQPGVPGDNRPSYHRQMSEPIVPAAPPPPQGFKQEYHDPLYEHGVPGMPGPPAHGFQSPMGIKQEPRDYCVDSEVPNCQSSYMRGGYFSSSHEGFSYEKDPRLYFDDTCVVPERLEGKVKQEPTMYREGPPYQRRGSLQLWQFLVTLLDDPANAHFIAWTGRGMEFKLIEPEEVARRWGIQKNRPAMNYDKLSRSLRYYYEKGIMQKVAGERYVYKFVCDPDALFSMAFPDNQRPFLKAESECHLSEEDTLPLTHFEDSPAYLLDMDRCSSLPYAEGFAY
# ETV1, sequence (P50549 whole entry): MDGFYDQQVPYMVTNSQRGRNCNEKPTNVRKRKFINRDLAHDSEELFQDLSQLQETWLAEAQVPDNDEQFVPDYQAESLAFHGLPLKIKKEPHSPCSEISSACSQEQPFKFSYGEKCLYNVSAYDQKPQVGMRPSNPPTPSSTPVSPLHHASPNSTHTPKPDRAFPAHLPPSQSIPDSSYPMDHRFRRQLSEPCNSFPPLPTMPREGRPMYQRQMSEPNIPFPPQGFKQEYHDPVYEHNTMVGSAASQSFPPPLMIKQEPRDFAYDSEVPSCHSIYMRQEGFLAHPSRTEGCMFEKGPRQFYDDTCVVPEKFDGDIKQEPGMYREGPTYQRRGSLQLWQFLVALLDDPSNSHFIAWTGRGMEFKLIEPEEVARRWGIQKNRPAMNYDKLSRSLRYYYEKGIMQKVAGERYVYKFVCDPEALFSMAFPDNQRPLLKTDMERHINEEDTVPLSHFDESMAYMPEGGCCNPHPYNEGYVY
sequence,measurement,setting,value
ATGTCT,binding signal,FEV,"1.27 fold enrichment (6-mer frequency, TF over GST control)"
same,binding signal,ETV5,"1.36 fold enrichment (6-mer frequency, TF over GST control)"
same,binding signal,HSF1,"1.17 fold enrichment (6-mer frequency, TF over GST control)"
same,binding signal,SPIC,"1.27 fold enrichment (6-mer frequency, TF over GST control)"
same,binding signal,ELF4,"1.28 fold enrichment (6-mer frequency, TF over GST control)"
same,binding signal,ELK4,"1.07 fold enrichment (6-mer frequency, TF over GST control)"
same,binding signal,ETV2,"1.26 fold enrichment (6-mer frequency, TF over GST control)"
same,binding signal,ELF3,"1.08 fold enrichment (6-mer frequency, TF over GST control)"
same,binding signal,CRX,"1.18 fold enrichment (6-mer frequency, TF over GST control)"
same,binding signal,ETV1,"1.23 fold enrichment (6-mer frequency, TF over GST control)"
same,binding signal,ERF,"1.38 fold enrichment (6-mer frequency, TF over GST control)"
same,binding signal,ETV3L,"1.27 fold enrichment (6-mer frequency, TF over GST control)"
same,binding signal,ETS2,"1.28 fold enrichment (6-mer frequency, TF over GST control)"
same,binding signal,SPDEF,"1.26 fold enrichment (6-mer frequency, TF over GST control)"
same,binding signal,ETV7,"1.12 fold enrichment (6-mer frequency, TF over GST control)"
same,binding signal,ELF5,"1.35 fold enrichment (6-mer frequency, TF over GST control)"
same,binding signal,ETV3,"1.26 fold enrichment (6-mer frequency, TF over GST control)"
same,binding signal,ETV6,"1.23 fold enrichment (6-mer frequency, TF over GST control)"
